Compound activity as filed in PubChem.
HCMV inh = qHTS Assay for inhibitors of the human cytomegalovirus (HCMV); 4.5% of 410,000 active; activity change, negative = inhibition, % at 57.5 µM; HFF cells, HCMV-luciferase reporter, 72 h; hits give low values; in the data active means activity change below about -60%; inconclusive means no clear call, values can overlap the other calls; inactive means above about -39%
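Compounds were evaluated in HFFs infected with an HCMV luciferase reporter virus (MOI 1 PFU/cell). Luciferase in lysates collected 72 h post infection served as the replication measure.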
Shiga toxin inh = A qHTS for Small Molecule Inhibitors of Shiga Toxin | 9.2% of 290,000 active | Vero cells, Shiga toxin protein synthesis inhibition reporter | AID 2315, 2010 | inhibition, % at 38.7 µM; in the data active means inhibition mostly above about 28%, no sharp cut-off; inactive means mostly below about 43%
CHX counter = Cycloheximide Counterscreen for Small Molecule Inhibitors of Shiga Toxin | cell reporter, cycloheximide protein synthesis inhibition counterscreen | max response, % | 12% of 300,000 active; in the data active means max response mostly above about 13%, no sharp cut-off; inactive means mostly below about 14%; further: read at 38.3 µM for the half of the compounds with a filed dose
Pf growth 96h = Primary qHTS for delayed death inhibitors of the malarial parasite plastid, 96 hour incubation | P. falciparum luciferase reporter growth, 96 h | Potency, µM (series often up to 28.7 µM), usual class: inhibitors | 6.9% of 320,000 active | AID 504834, 2011
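Delayed-death screen, second-generation endpoint: infected erythrocytes, 2% hematocrit, 0.05% parasitemia final; 96 hours at 37 C, 5% CO2; luciferase detection reagent; luminescence decrease equals reduced growth.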
HCV inh = qHTS Assay for Inhibitors of Hepatitis C Virus (HCV); AID 651820, 2012; Huh7.5.1 HCVcc-Cre infection, luciferase reporter, 44 h; 3.4% of 340,000 active; Potency, µM (doses to about 41.8 µM), hits mostly inhibitors
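Whole-lifecycle infectious HCVcc-Cre system; cells 1,000/well, compound then virus (~0.5 moi) added 4 h after plating, 44 h culture. Luciferase read 15 sec following 15 min substrate incubation, room temp.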
Pf growth 48h = Primary qHTS for delayed death inhibitors of the malarial parasite plastid, 48 hour incubation | AID 504832, 2011 | 5.9% of 310,000 active | P. falciparum luciferase growth in erythrocytes, 48 h | Potency, µM (series often up to 28.7 µM), most hits filed as inhibitors
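Luciferase-expressing P. falciparum in infected erythrocytes (2% hematocrit, 0.1% parasitemia final) in RPMI 1640/0.5% Albumax were exposed to compound for 48 hours at 37 C, 5% CO2; growth read as luminescence.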
Numbers stand for hits; n = inactive; u = inconclusive; x = no result given. Only some compounds are listed: those with a hit (about 21% of all), similar ones and a draw of the others. Unless noted, the call rests on the fitted dose curve; in most records, active means well fitted inhibition curve with a large enough effect; inconclusive means small, poorly fitted or top-dose-only effect, or another doubt; inactive means no such curve, though single readings can be large or run the other way.

SMILES	HCMV inh	Shiga toxin inh	CHX counter	Pf growth 96h	HCV inh	Pf growth 48h
C[C@@]12C(C[C@H](O)[C@@]34C[C@@H](CCC13)[C@@H](CO)C4=O)[C@](C)(C(=O)O)CC[C@@H]2O (some centres undefined)	n	x	x	x	x	x
CCN(CC(=O)Nc1c(F)cccc1F)C(=O)Cc1ccc(S(=O)(=O)N2CCOCC2)s1	n	x	x	n	n	u
CCN(CC)c1cc(C)c2ccccc2n1	n	n	n	n	n	n
COc1ccc(CCC(=O)NCc2ccc3c(c2)CCN3C(=O)c2cccc(C)c2)cc1	-72	x	x	x	x	x
O=C(Nc1ccc(CN2CCS(=O)(=O)CC2)cc1)c1ccc(Cl)cc1	u	n	16	n	10µM	n
Cc1ccc(C2=NO[C@@](CC(=O)O)(C(=O)Nc3ccc4c(c3)OCCO4)C2)cc1	n	117	129	n	n	n
CC(C)=CCC[C@](C)(O[C@@H]1O[C@H](CO[C@@H]2OC[C@@H](O)[C@H](O)[C@H]2O)[C@@H](O)[C@H](O)[C@H]1O)C1CC[C@]2(C)C1[C@H](O)CC1[C@@]3(C)CC[C@H](O[C@@H]4O[C@H](CO)[C@@H](O)[C@H](O)[C@H]4O)C(C)(C)C3CC[C@]12C (some centres undefined)	n	x	x	x	n	x
Cc1ccc(NC(=O)c2cnn3c(C(F)F)cc(-c4ccccc4)nc23)cc1F	n	x	x	x	x	x
Cc1cc(N/N=C/c2ccncc2)nc2ccccc12	n	49	n	u	u	u
CS(=O)(=O)N(CC(=O)Nc1ccccc1C(=O)NCCc1ccccc1)c1ccc2c(c1)OCCO2	n	n	35.1	x	n	u
O=C(Nc1ccc(-c2cnco2)cc1)c1ccccc1	n	93	47	n	n	n
Cc1ccccc1NC(=O)CSc1ccc(-c2ccccn2)nn1	n	n	n	u	x	n
CCn1c(=NC(=O)CN2C(=O)CCC2=O)sc2c(OC)ccc(OC)c21	n	n	n	n	u	x
COc1ccc(CNC(=O)C(Cc2ccccc2)NS(=O)(=O)c2ccc3c(c2)CCN3C(C)=O)cc1 (centres undefined)	n	x	x	x	x	x
COc1cccc(NC(=O)CSc2nccn2-c2cccc(OC)c2)c1	n	n	n	12µM	n	n
CCCn1c(=NC(=O)c2ccncc2)c(C#N)cc2c(=O)n3cccc(C)c3nc21	x	x	x	x	n	x
COC(=O)c1cc(S(=O)(=O)N2CCN(c3ccc(F)cc3)CC2)cn1C	n	n	n	9.3µM	n	n
Fc1ccc(/C=N/NC2=Nc3cccc4cccc2c34)cc1	n	81.3	43.0	n	u	n
CCCCC(=O)Nc1ccc(NC(=O)c2ccco2)cn1	n	n	20	n	n	n
O=C(Nc1cccc(Cl)c1)N1CCN(C2c3ccccc3-c3ccccc32)CC1	n	n	n	u	n	9.3µM
CC1(C(=O)NS(=O)(=O)c2ccc(Cl)cc2)CCN1C(=O)Cc1ccc(Cl)cc1Cl (centres undefined)	n	x	x	x	x	x
CCOc1ccc(OCc2cccc(C(=O)O)c2)cc1	n	n	17.7	x	n	n
CC1(C)CCc2cc(-c3ccnc(=S)[nH]3)ccc2O1	u	53	42	n	n	n
CCn1c(=O)cc(OCC(=O)N2CCN(c3ccc(C)cc3)C(C)C2)c2ccccc21 (centres undefined)	n	x	x	x	x	x
COC(=O)c1ccc2nc(-c3ccco3)c(Cc3ccc(OC)cc3C)n2c1	n	x	x	x	x	x
SMILES	HCMV inh	Shiga toxin inh	CHX counter	Pf growth 96h	HCV inh	Pf growth 48h
COc1ccccc1CCNC(=O)C1CCC(=O)N(Cc2cccc(F)c2)C1 (centres undefined)	n	37	20	u	n	n
C#CCOCCOCCOCCNc1nc(N2CCN(C(=O)Cn3cc(CCCCN)nn3)CC2)nc(N2CCN(C(=O)[C@H](C)n3cc(CCC(=O)O)nn3)CC2)n1	n	x	x	x	n	x
COc1ccc(OC)c(-c2cc(-c3cccnc3)nc(N)c2C#N)c1	n	n	n	9.28µM	u	u
CC(=O)c1cccc(NC(=S)NC(=O)c2ccc(C)cc2)c1	n	87.7	39.9	n	n	n
COc1cc(-c2nc3c[n+](CC(=O)c4ccccc4)ccc3n2C)cc(OC)c1OC	n	n	n	n	n	7.38µM
CN(CC(=O)Nc1ccc(Cl)c(Cl)c1)C(=O)C1CCC1	n	x	x	x	u	x
COc1ccc(CCC(=O)NCc2nc3cccnc3n2Cc2ccc(C)cc2)cc1	n	x	x	x	x	x
Cc1ccccc1Cn1c(-c2ccc(=O)[nH]c2)nc2ccccc21	n	n	n	7.4µM	n	12µM
COC(=O)c1ccc(COc2ccc(-c3nnn(CC(=O)NC(C)(C)C)n3)cc2)cc1	n	n	n	7.4µM	n	u
